# According to PubChem BioAssay (Tox21):
# Where “and” joins values, the source holds several entries; their conditions need not be identical. Equal values may be shown once. Results filed as inconclusive are left out. A call without a number means that no potency is given here. Values without a mark were called inactive. Calls of active or inactive are those of the source. The call rests on the fitted dose curve; in most records, active means well fitted cell-killing curve with a large enough effect in the repeat runs; inconclusive means weak or mixed curves, or effect the other way; inactive means no such curve, though single readings can be large or run the other way.
# Assay: qHTS assay to identify small molecule agonists of the RXR signaling pathway - cell viability counter screen (AID 1159529); further: nearly all actives have a fitted effect of over 50% in size
# Settings: RXR-alpha-bla HEK293T viability, CellTiter-Glo, 16 h; series mostly up to 76.8 µM
# Source text: National Center for Advancing Translational Sciences [NCATS]
# NIH Chemical Genomics Center [NCGC]
# U.S. Environmental Protection Agency [EPA]
# National Institutes of Environmental Health Sciences [NIEHS]
# National Toxicology Program [NTP]
# U.S. Food and Drug Administration [FDA]
# The Retinoid X receptor (RXR), a nuclear hormone receptor expressed in liver, spleen, placenta, epidermis, central nervous system. These receptors are able to form homo and heterodimers with other nuclear receptors and due to this heterodimerizing ability, RXR functions as master regulators producing diverse physiological effects. Three subtypes of RXR exist; alpha, beta and gamma. Retinoid X receptor alpha (RXR-alpha) has potential roles in metabolic signaling pathways, skin alopecia, dermal cysts, cardiac development, insulin sensitization etc. Therefore screening environmental chemicals on RXR-alpha signaling can be used for the studies focused on such therapeutic applications. For quantification of RXR-alpha ligands signaling, GeneBLAzer RXR alpha-UAS-bla HEK 293T (Life Technologies, Carlsbad, CA) cells containing a beta-lactamase reporter-gene under control of Retinoid X receptor-alpha response element were used to screen Tox21 10K library. The cytotoxicity of the Tox21 compound library against the RXR-alpha HEK 293T cell line was tested in parallel by measuring cell viability using CellTiter-Glo assay (Promega Corporation, Madison, WI) in the same wells.
# Tox21 Assay Protocol Summary:
# RXR-alpha HEK 293T cells were dispensed at 2,000 cells/6 uL of assay medium containing 2% charcoal-stripped FBS using a Multidrop Combi (ThermoFisher Scientific, Waltham, MA) dispenser. The assay was performed in black wall/clear-bottom 1536-well plates (Greiner Bio-One North America Inc. Monroe, NC). Tetraoctyl ammonium bromide was used as a positive control in the cytotoxicity screen. After the assay plates were incubated at 37 C and 5% CO2 for 5 hr, 23 nL of compounds dissolved in DMSO, positive control or DMSO only were transferred to the assay plate by a Pintool station (Kalypsys, San Diego, CA). The assay plates were incubated at 37 C and 5% CO2 for 16 hr. One uL of LiveBLAzer B/G FRET substrate (Life Technologies) was added using a Flying Reagent Dispenser (FRD) (Aurora Discovery, San Diego, CA) and the plates were incubated at room temperature for 2 hr. Fluorescence intensity (405 nm excitation, 460/530 nm emission) was measured using an Envision plate reader (PerkinElmer, Shelton, CT). For cytotoxicity, 4 uL/well of CellTiter-Glo reagent was added into the assay plates using an FRD. After 30 min incubation at room temperature, the luminescence intensity was measured using a ViewLux plate reader (PerkinElmer).
# Potency means the concentration at half of the fitted maximal effect.
SMILES,Potency,"activity change, negative = cytotoxicity"
CC1CCC(C(C)C)C(OC(=O)c2ccccc2N)C1 (stereo not given),17.1 µM (active),–
[Cd+2].[Cl-].[Cl-],17.5 µM (active) and 24.5 µM (active),–
CCSC(C)CC1CC(=O)C(/C(CC)=N/OC/C=C/Cl)=C(O)C1 (stereo not given),inactive,–
Cc1ccc(C(=O)Cl)cc1,inactive,–
Oc1ccccc1Br,inactive,–
[Cl][Sn]([c]1ccccc1)([c]1ccccc1)[c]1ccccc1,0.585 µM (active),–
CN(C)S(=O)(=O)N(SC(F)(Cl)Cl)c1ccccc1,21.9 µM (active),–
Cc1cc(C)cc(OP(=O)(Oc2cc(C)cc(C)c2)Oc2cc(C)cc(C)c2)c1,inactive,–
COc1ccc(OC)c(C=O)c1,inactive,–
Cc1cc(C(C)(C)c2cc(C)c(O)c(C)c2)cc(C)c1O,47.4 µM (active),–
COC(=O)N(C(=O)N1CO[C@@]2(C(=O)OC)Cc3cc(Cl)ccc3C2=N1)c1ccc(OC(F)(F)F)cc1,inactive,–
O=C(O)c1cc[c]([Hg][Cl])cc1,43.6 µM (active),–
FC(Cl)(Cl)Cl,inactive,–
CCCCOP(=O)(CCCC)OCCCC,inactive,–
Clc1ccc(C(Cl)(Cl)Cl)c(Cl)c1,19.6 µM (active),–
CCOP(=S)(OCC)OC(Cl)C(Cl)(Cl)Cl (stereo not given),inactive,–
Cc1cc(N=Nc2ccccc2C)ccc1N,54.9 µM (active) and 43.6 µM (active),–
CC1(C)C(/C=C(\Cl)C(F)(F)F)C1C(=O)OC(C#N)c1cccc(Oc2ccccc2)c1 (stereo not given),inactive,–
CC(C)OS(C)(=O)=O,inactive,–
Clc1ccc(C(c2ccc(Cl)cc2)C(Cl)(Cl)Cl)cc1,22 µM (active) and 30.9 µM (active) and 23.9 µM (active),–

SMILES,Potency,"activity change, negative = cytotoxicity"
OC(Cc1ccccc1Cl)(Cn1cncn1)C1(Cl)CC1 (stereo not given),inactive,–
N#CCc1ccc(Cl)cc1,inactive,–
O=C1NCN(c2ccccc2)C12CCN(CC1COc3ccccc3O1)CC2 (stereo not given),6.74 µM (active),–
CCOC(=O)CC(=O)CCl,inactive,–
c1ccc(Nc2ccc3ccccc3c2)cc1,43.4 µM (active),–
CC(C)CBr,inactive,–
CCCCCCCCCCCCCC[P+](CCCCCC)(CCCCCC)CCCCCC (tested in a mixture with another compound),9.77 µM (active),–
O=c1ssc(Cl)c1Cl,inactive,–
CCc1ccccc1C,inactive,–
Cc1cc(SCc2sc(-c3ccc(C(F)(F)F)c(F)c3)nc2C)ccc1OCC(=O)O,19.5 µM (active),–
CC(Cc1ccc(C(C)(C)C)cc1)CN1C[C@@H](C)O[C@@H](C)C1 (stereo not given in full),inactive,–
Brc1c(Br)c(Br)c(Oc2c(Br)c(Br)c(Br)c(Br)c2Br)c(Br)c1Br,–,2.64% [at 15.8 µM]
CN(C)C(=S)S,1.22 µM (active) and 43.6 µM (active),–
Oc1cccc(-c2ccccc2)c1,inactive,–
CC(C)(c1ccc(O)c(-c2ccccc2)c1)c1ccc(O)c(-c2ccccc2)c1,24.5 µM (active),–
CCN,inactive,–
c1ccc2cc3c(cc2c1)-c1cccc2cccc-3c12,inactive,–
O=C(CCl)Nc1ccccc1,inactive,–
Cl/C=C\CCl,inactive,–
[Hg+2].[I-].[I-],3.89 µM (active),–
